The panel holds about 83,000 compounds, 20% with a hit somewhere; the sample as a whole holds those more often.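 Note: values are percent growth. 100 is the growth of untreated cells, values between 100 and 0 indicate rising inhibition; between -100 and 0 indicates cell death.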 Values without a mark were called inactive. Calls of active or inactive are those of the source. The calls were made as follows: active = growth percent below 10; inactive = the rest.
tested on: MDA-MB-468 breast; test: NCI-60 one-dose screen, 48 h (100 = growth as untreated, 0 = no growth, -100 = all killed); conditions: 10 µM unless noted

SMILES	growth
O=C(/C=C/c1ccc[nH]1)c1ccc(-n2ccc(C(F)(F)F)n2)cc1	90.3%
S=c1[nH]ccn1-c1c(Cl)cccc1Cl	110%
CCOC(=O)c1c(NC(=S)Nc2ccc([N+](=O)[O-])cc2)sc2c1CCCCC2	71.2%
CCCOCC(O)CNCCN (stereo unspecified)	106%
CC(=O)N1CC(=O)NC1=S	95.9%
CCO/C=N/C1=C(C#N)C(c2ccc(F)cc2)c2sc3c(F)cccc3c2O1 (stereo unspecified)	27.2%
CC1(C)CC[C@]2(CN)CC[C@]3(C)C(=CC[C@@H]4[C@@]5(C)CCCNC(C)(C)[C@@H]5CC[C@]43C)[C@H]2C1	96.1%
CCOc1ccc(/C=N/N=C(N)N)cc1OCC	98.3%
CCN1CCN(c2nc(NNC(=O)c3ccccc3)nc(N3CCN(C(c4ccccc4)c4ccccc4)CC3)n2)CC1	7.71% (active)
Cc1cc(O)ccc1Sc1ccccc1[N+](=O)[O-]	95.3%
CN1CCN(CC(=O)Nc2ccc(-c3nc4ccccc4s3)cc2)CC1	-11.4% (active)
O=C(/C=C/c1cc(-c2ccc3c(c2)OCO3)n[nH]1)c1ccc2c(c1)OCO2	77.2%
CO/N=C1\CCc2c(sc(NC(=O)c3cccc(C(F)(F)F)c3)c2C(N)=O)C1	29.9%
CCOC(=O)c1n[nH]n2c1nc(=O)c1cnn(C)c12	113%
CCN(CC)CCCOCCCNc1cc(OC)cc2cccnc12	-6.79% (active)
[O-]/[N+](=C\c1ccc(-n2cc(Cc3ccccc3Cc3cn(-c4ccc(/C=[N+](/[O-])c5ccccc5)cc4)nn3)nn2)cc1)c1ccccc1	96.6%

From PubChem BioAssay (NCI)
